# High-throughput results from PubChem.
# KB-3-1 cytotox = KB-3-1 parental cell cytotoxicity; KB-3-1 viability, CellTiter-Glo ATP luminescence, 72 h; 400,000 tested, 1.4% active; AID 1347075; Potency, µM (titrated, usually from 46.1 µM), most hits filed as cytotoxic; note: potency is the fitted concentration of half-maximal effect; % is set by controls: 0 for no effect and ±100 for the full control effect; nearly all actives have a fitted effect of over 60% in size
#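 72 h, 37 °C compound treatment of KB-3-1 parental cells; CellTiter-Glo added, 10 min, luminescence read. Data corrected against DMSO-only plates and normalized before curve fitting.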
# DRD3 agonist = activates the human D3 dopamine receptor | P35462 | AID 652048 | D3R DiscoveRx beta-arrestin cells, luminescence, 90 min | max activation, % | 410,000 tested, 0.58% active; in the data active = max activation above about 30%; note: 0% is about no effect
# Target sequence (P35462 whole entry, looked up): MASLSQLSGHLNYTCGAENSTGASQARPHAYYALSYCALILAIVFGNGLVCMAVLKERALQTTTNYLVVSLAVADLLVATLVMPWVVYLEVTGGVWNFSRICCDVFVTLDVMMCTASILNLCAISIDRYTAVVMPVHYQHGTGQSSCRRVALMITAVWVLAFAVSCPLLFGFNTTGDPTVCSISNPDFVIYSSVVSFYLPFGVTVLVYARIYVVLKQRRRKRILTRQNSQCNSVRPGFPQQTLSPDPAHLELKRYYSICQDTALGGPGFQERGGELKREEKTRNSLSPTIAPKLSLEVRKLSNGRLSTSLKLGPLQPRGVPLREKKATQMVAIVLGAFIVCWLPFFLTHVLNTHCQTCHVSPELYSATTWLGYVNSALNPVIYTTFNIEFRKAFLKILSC
#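 Agonist mode: compounds and dopamine controls were applied to plated cells for 90 min at 37 degrees C after an overnight attachment at 1500 cells/well. Luminescent read-out followed 30 - 60 minutes at room temperature with DiscoveRx detection reagent.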
# MCF10A rereplic = DNA re-replication induction in MCF 10a cells. MCF 10A DNA re-replication, Hoechst nuclear intensity, 48 h. Potency, µM (top dose mostly 46.1 µM), inactives show at the top dose activity, positive = re-replication, usual class: activators. 350,000 tested, 2.9% active. AID 624296; note: potency is the fitted concentration of half-maximal effect; % of control where 0% means no effect; nearly all actives have a fitted effect of over 50% in size
# SW480 rereplic = DNA re-replication induction in SW480 cells. SW480 DNA re-replication, Hoechst DNA content imaging, 48 h. Potency, µM (series often up to 46.1 µM), for the others: at the highest dose re-replication activation, usual class: activators. 340,000 tested, 1.8% active; note: potency is the fitted concentration of half-maximal effect; % of control where 0% means no effect; nearly all actives have a fitted effect of over 55% in size
#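 SW480 cells exposed to compounds for 48 hr at 37 C, 5% CO2, then Hoechst-stained 40 min. Nuclear DNA content imaged by fluorescence scanning (405 nm excitation, 500-530 nm emission); re-replication scored as increased high-intensity nuclei.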
# KB-V1 cytotox = kills drug-selected multidrug resistant KB-V1 cells. KB-V1 MDR cells viability, CellTiter-Glo, 72 h. Potency, µM (doses to about 46.1 µM), actives largely listed as cytotoxic. 400,000 tested, 3.4% active; note: potency is the fitted concentration of half-maximal effect; % is set by controls: 0 for no effect and ±100 for the full control effect; nearly all actives have a fitted effect of over 60% in size
#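 Cells of the MDR subline KB-V1 are plated, dosed with compound at multiple concentrations, and incubated 72 h at 37 degrees C; CellTiter-Glo is then added and luminescence read after 10 min.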
# D3 antag = antagonists of human D3 dopamine receptor. D3R cells, DiscoveRx beta-arrestin luminescence, antagonist mode; active compounds read low. max response, negative = inhibition, %. 360,000 tested, 2.5% active. AID 652054; in the data active = max response below about -50%; inconclusive = no clear call, values can overlap the other calls; note: % is set by controls: 0 for no effect and ±100 for the full control effect
#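 Cells plated overnight at 1500 cells/well, then exposed to library compounds with dopamine controls for 90 minutes at 37 degrees C. DiscoveRx reagent added for 30–60 minutes at room temperature; luminescence read, quantitative HTS format.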
# * = called active by the depositor; i = inactive; ? = inconclusive; . = no result given. Shown are actives, neighbours in structure and some others; about 8.9% of the full set was active somewhere. Unless noted, calls come from the whole dose curve; as a rule, active = well fitted curve in the direction sought with a large enough effect; inconclusive = small, poorly fitted or top-dose-only effect, or another doubt; inactive = no such curve, though single readings can be large; an effect the other way counts as inactive or inconclusive.
SMILES,KB-3-1 cytotox,DRD3 agonist,MCF10A rereplic,SW480 rereplic,KB-V1 cytotox,D3 antag
Cc1cc(/C=C2/C(=N)N3C(c4ccccc4)=CSC3=NC2=O)c(C)n1-c1ccccc1,i,-5,?,0%,i,5
c1ccc(CCNc2ccc3ncc(-c4cccc5ccccc45)n3n2)nc1,i,1,.,.,13µM*,29
CN(c1ccc(OCCOc2ccccc2Cl)cc1)S(=O)(=O)c1ccccc1,i,0,20%,?,16µM*,12
OC(CCN1CCC2CCC(C2)C1)c1ccc(Br)cc1 (stereo not drawn),?,-11,17%,15µM*,i,-9
N#Cc1sc2nc(C3CC3)cc(-c3ccc(Cl)cc3)c2c1N,i,-1,5%,?,i,-2
COc1cc2c(NC3CCN(C)CC3)nc(N3CCCN(C)CC3)nc2cc1OCCCCN,?,.,.,.,i,.
Cc1ccc(C2=NN(C(=O)CSc3nc4ncc(Cl)cc4[nH]3)C(c3ccco3)C2)cc1 (stereo not drawn),i,-4,5%,3%,i,-4
O=C1CCCN1C(=O)COc1ccccc1[N+](=O)[O-],i,38*,-1%,?,i,-3
COc1ccccc1N(CC(O)COc1c(C)cc(C)cc1C)S(=O)(=O)c1ccccc1 (stereo not drawn),?,4,?,?,8.2µM*,8
Cc1ccccc1N=C1NN=C(c2ccccc2F)CS1,i,1,27%,?,i,12
CN1C(=O)c2ccccc2Sc2ccc(NC(=O)N3CCN(c4ccccc4)CC3)cc21,?,-4,.,.,?,.
Cc1ccsc1CN(C(=O)c1oc2ccccc2c1C)C1CCS(=O)(=O)C1 (stereo not drawn),.,-6,.,.,.,.
Cc1ccc(C2CC(=O)C=C(NCc3ccccc3)C2)cc1 (stereo not drawn),15µM*,-15,21µM*,23µM*,21µM*,-24
CCOc1ccc(CC(=O)NC2CC(=O)N(c3ccc(C)c(C)c3)C2)cc1 (stereo not drawn),.,9,.,.,.,.
COc1ccc(C(=O)c2oc3ccc(OC)cc3c2N)cc1,i,3,26µM*,6%,i,7
Cc1cc(C)c(C)c(S(=O)(=O)N2CCC(C(=O)N(C)Cc3nc4ccccc4c(=O)[nH]3)CC2)c1C,i,-4,24%,9%,23µM*,7
O=c1c(NCc2ccccc2Cl)nccn1-c1ccccc1,i,-8,.,.,i,.
Cc1cc2oc(=O)cc(CN3CCN(S(=O)(=O)c4ccc5c(c4)OCCO5)CC3)c2cc1C,i,-7,1%,-2%,i,-9
Cc1oc2ncnc(N3CCCCC3)c2c1C(=O)Nc1cccc(Cl)c1C,.,-14,.,.,.,.
O=C(COc1ccccc1Cl)Nc1ccc(Cl)c(-c2nc3ccccc3o2)c1,i,3,.,.,i,.
COCc1cc(C)nc2sc(C(=O)OC(C)C)c(N)c12,i,7,21µM*,?,?,-11
COc1ccc(C(C(=O)NC2CCCCC2)N(C(=O)c2cccs2)c2ccc3c(c2)OCO3)cc1 (stereo not drawn),i,-18,?,4%,i,?
CN(Cc1cn(-c2ccccc2)nc1-c1cc2ccccc2o1)C(=O)CCC(=O)O,i,46*,-4%,-34%,i,2
O=C(CCN1C(=O)c2ccccc2S1(=O)=O)N1CCN(c2ccc(F)cc2)CC1,i,0,-8%,-27%,i,0
CC1(C(=O)Nc2ccccc2)CCN1C(=O)Cc1ccc(-c2ccccc2)cc1 (stereo not drawn),i,5,.,.,i,4
SMILES,KB-3-1 cytotox,DRD3 agonist,MCF10A rereplic,SW480 rereplic,KB-V1 cytotox,D3 antag
COc1ccc(OC)c(NC(=O)c2nc(S(=O)(=O)Cc3ccccc3F)ncc2Cl)c1,?,.,.,.,i,.
CCCC(c1nnnn1CCc1ccccc1)N1CCN(C(=O)c2ccco2)CC1 (stereo not drawn),i,-18,-1%,6%,i,-51*
O=S(=O)(Nc1ccc(-n2cccc2)cc1)c1ccc(Cl)cc1Cl,i,-1,?,-2%,i,-53*
CCOc1cc(C(=O)CSc2nnc(CNc3ccc(Cl)cc3)o2)ccc1NC(=O)CC,?,8,?,11%,21µM*,-21
O=C(c1cc(-c2ccc(Br)cc2)n[nH]1)N1CCN(S(=O)(=O)c2ccc(Cl)s2)CC1,i,15,.,.,i,.
Cc1cccc(NC(=S)NC2CC3CCCC(C2)N3Cc2cccs2)c1 (stereo not drawn),i,-29,9%,22%,i,-87*
Cc1ccc(-c2cc(C(=O)NCc3cccnc3)no2)cc1,i,-3,2%,-4%,16µM*,11
Cc1ccc(C2C(C#N)=C(N)Oc3cc4c(cc32)OCO4)cc1 (stereo not drawn),?,1,?,?,?,15
CCc1nnc(NS(=O)(=O)c2ccc(NC(=O)/C=C/c3ccccc3Cl)cc2)s1,i,2,-37%,-9%,i,10
S=c1[nH]nc(-c2cc(-c3ccco3)[nH]n2)n1-c1ccccc1Cl,i,-4,-3%,-8%,i,-52*
S=c1[nH]nc(-c2n[nH]c3c2CCC3)n1/N=C/C=C/c1ccccc1,i,-6,?,?,i,-115*
O=C(/C=C/c1cc(Br)ccc1O)c1ccco1,?,-9,?,?,16µM*,?
CCC(C)NC(=O)CC(NS(=O)(=O)c1ccc(Cl)cc1)c1ccco1 (stereo not drawn),i,1,0%,-8%,?,-53*
O=c1[nH]c2ccc(NS(=O)(=O)c3ccc(F)cc3)cc2s1,.,-9,.,.,.,.
CC1(C)Oc2c(ccc(O)c2CN2CCOCC2)C2=C1CCCC2,i,-19,24%,-9%,18µM*,?
CCc1ccc(CNCc2c(C(=O)O)c(C)n(Cc3c(F)cccc3Cl)c2C)cc1,i,-20,.,.,i,.
Cc1ccc(Cl)cc1NC(=O)C1CCN(C(=O)c2cnn(-c3ccccc3)c2-n2cccc2)CC1,?,1,.,.,i,.
Cc1cccc2c1-c1sc(C(=O)NCCCN3CCN(c4ccccc4F)CC3)cc1CO2,i,23,.,.,i,.
O=C(COC(=O)c1ccccc1O)NNC(=O)c1ccc(Br)cc1,i,-11,0%,-1%,i,-58*
CCCN(CCC)CC(O)Cn1cc(/C=C/C(=O)c2ccc(C)cc2)c2ccccc21 (stereo not drawn),i,-10,.,.,i,.
COc1cccc(CNC(=O)c2c(O)nc3ccccn3c2=O)c1,i,5,.,.,23µM*,.
Cc1ccc(OCC(=O)N(c2ccccn2)C2CCCCC2)c(C)c1,i,3,5%,-115%,18µM*,3
CC1(C)N=C(SCC(=O)Nc2ccc(Cl)cc2Cl)C(c2ccccc2)=N1,i,0,?,3%,21µM*,28
COc1nc(N/N=C/c2ccc(-c3ccccc3[N+](=O)[O-])o2)nc(N2CCOCC2)n1,?,6,10µM*,?,?,4
O=S(=O)(c1ccc(Br)cc1)c1nc(-c2ccco2)oc1SCc1ccccc1F,i,6,.,.,i,.
